Screens deposited in PubChem by Broad Institute.
Most compounds without a hit are left out; they make up all but 2.1% or so of the library.
MITF TRPM1 inh – inhibitors of MITF-driven TRPM1 promoter in melanoma cells. 330,000 tested, 0.83% active. SK-MEL-5 TRPM1 promoter luciferase, 24 h. AID 488899. inhibition, % at 12.5 µM;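 active means mean inhibition across replicates of 60% or more, whatever share of single replicates reaches that level; inconclusive means some that reach 60%, reason not given; inactive means mean inhibition across replicates below 60%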
aSyn 5UTR inh – 5' untranslated region of α-synuclein, MLPCN primary screen. alpha-synuclein 5'UTR reporter, inhibitor activity. inhibition, % (tested at 7.5 µM). 300,000 tested, 0.82% active; in the data active means inhibition above about 60%; inconclusive means no clear call, values can overlap the other calls;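 further: H4 neuroglioblastoma cells stably carrying SNCA 5'UTR luciferase fusion; 0% = DMSO wells and 100% = positive control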
PAX8 inh HTS – lowers PAX8-driven luciferase in RMG-I cells; RMG-I TPO-luciferase reporter, SteadyGlo, 24 h; inhibition, % at 12.6 µM; 360,000 tested, 1.2% active; AID 652154;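 active means mean replicate inhibition at least 60% with every replicate also reaching 60%; inconclusive means only one of the two criteria is met; inactive means mean below 60% and not all replicates reaching 60%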;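 further: luciferase light reporting Pax8 driven TPO promoter activity; plate controls were median of neutral control wells for no effect and mitoxantrone controls for full effect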
LMP1 NFkB inh – inhibitors of Epstein-Barr LMP1-induced NF-kappaB reporter. LMP1-induced NF-kappaB luciferase reporter cells, luminescence. 350,000 tested, 0.69% active. inhibition, % at 12.5 µM. AID 504558; in the data active means inhibition above about 41%; inconclusive means no clear call, values can overlap the other calls;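 further: 0% = neutral control wells and 100% = reference inhibitor control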
Shn3 inh set2 – inhibitors of Schnurri-3 3'UTR reporter in osteoblasts | 360,000 tested, 0.52% active | Clone20 osteoblast Shn3 3'UTR firefly luciferase, 24 h | inhibition, % at 12.5 µM;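 active means mean inhibition of at least 75% with every replicate also reaching 75%; inconclusive means mean inhibition at least 75% but some replicate below; inactive means mean inhibition below 75%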;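 further: 0% = median of neutral control wells and 100% = pilot-screen positive control compound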
* marks the source's active call; other numbers are inactive results; ? = inconclusive; · = no result given; ! = a repeat was not active.

SMILES	MITF TRPM1 inh	aSyn 5UTR inh	PAX8 inh HTS	LMP1 NFkB inh	Shn3 inh set2
O=C(COC(=O)c1ccc(S(=O)(=O)NCc2ccco2)cc1)Nc1ccc(Cl)cn1	-8	-16	7	59*	-6
C[C@H](CO)N1C[C@H](C)[C@H](CN(C)S(=O)(=O)c2cccs2)Oc2c(NC(=O)Nc3ccc(F)cc3)cccc2C1=O	·	·	68*	·	·
COC(=O)c1cccc(Nc2c3c(nc4ccccc24)CCC3)c1	33	-34	15	6	42
CCCCCc1ccc(OCCOCCn2c[n+](C)c3ccccc32)c(CCCCC)c1	77*	26	·	20	93*
CCN(CC)CCN(C(=O)c1cc2c(ccc3ccccc32)oc1=O)c1nc2cc3c(cc2s1)OCCO3	75*	78*	-27	-17	48
CC(C)(C)c1ccc(C(=O)Nc2nnc(SCC(=O)NCC3CCCO3)s2)cc1 (configuration not stated)	26	44	-140	49*	-18
CCN(CC)c1ccc2c(-c3ccc(S(=O)(=O)O)cc3S(=O)(=O)[O-])c3ccc(=[N+](CC)CC)cc-3oc2c1	60	80*	·	27	5
O=C(N/N=C\c1c(O)ccc2ccccc12)c1cncc(Br)c1	43	62*	65*	38	87*
COc1ccccc1Nc1nc(NCC(C)C)nc(N)c1[N+](=O)[O-]	-10	77*	-19	-17	-8
CC(C)(C)c1ccc(-c2noc(CCC(=O)Nc3cccnc3)n2)cc1	79*	77*	87*	78*	36
CC1CCCC(C)N1C(=O)COC(=O)Cc1ccc(Cl)cc1 (configuration not stated)	-3	-5	-6	-1	-1
Cn1nnc2c(C(N)=O)ncn2c1=O	·	·	17	·	10
C[C@H]1CN([C@@H](C)CO)C(=O)Cc2cc(NC(=O)Nc3ccc(C(F)(F)F)cc3)ccc2O[C@H]1CN(C)S(=O)(=O)c1ccc(F)cc1	·	·	40	·	·
CCN1CCN(C(c2cccs2)C(C)NC(=O)c2ccccc2)CC1 (configuration not stated)	8	-6	2	0	-1
O=C(Cc1ccc(Cl)cc1)NCC(=O)N1CCCCCC1	8	9	0	0	3
COc1ccc2cc(CN(CC3CCCO3)S(=O)(=O)c3ccc(C(C)=O)cc3)c(=O)[nH]c2c1 (configuration not stated)	0	-78	·	5	-14
CCCNC(=O)N1CC2(CCN(S(=O)(=O)c3ccccc3)CC2)c2c(n(C)c3cc(OC)ccc23)[C@H]1CO	·	·	32	·	·
CCOc1ccc2nc(SCC(=O)N3c4ccccc4Sc4ccccc43)c(C#N)cc2c1	10	11	-8	9	15
CCOC(=O)c1c(N2C(=O)C=CC2=O)sc(C)c1C	61*	3	·	20	82
COC(CSc1ncnc2c1oc1nc3c(cc12)COC(C)(C)C3)OC	-17	-50	-16	-22	12
O=C1CN(Cc2ccc(F)cc2)C[C@@H]2[C@@H](c3ccc(Br)cc3)[C@@H](CO)N12	·	·	73*	·	·
O=C1Nc2cc(C(=O)NCCCN3CCCC3)ccc2S/C1=C\c1ccccc1	96*	-94	12	-6	-25
CC(/C=N/NC(=O)c1nnn(-c2nonc2N)c1CN(C)C)=C\c1ccco1	11	-25	15	8	-7
COc1ccc2[nH]cc(C(=O)CCl)c2c1	91*	9	28	-10	-53
Fc1cccc(CSc2ccc(-c3ccco3)nn2)c1	-37	-176	-107	-23	-31
SMILES	MITF TRPM1 inh	aSyn 5UTR inh	PAX8 inh HTS	LMP1 NFkB inh	Shn3 inh set2
CC(C)N(CC(=O)Nc1ccc(Cl)cc1C(F)(F)F)C(=O)CCl	10	-19	92*	-21	-95
CCN1CCN(Cc2ccc(NC(=O)c3cc(NC(=O)c4nccnc4N)cc(OC)c3)cc2C(F)(F)F)CC1	73*	-23	-13	1	-38
COc1cc(/C=N/Nc2nc(Nc3ccc(C)cc3)nc(-n3nc(C)cc3C)n2)cc(OC)c1OC	13	15	89*	24	71
CCN(CC)CCNC(=O)C1CCN(S(=O)(=O)c2c(C)noc2/C=C/c2ccccc2F)CC1	77*	6	31	0	-28
Cc1cccc(C)c1OCC(O)CN(Cc1ccccc1O)C1CCCCC1 (configuration not stated)	17	62*	13	14	23
COC(=O)c1cnn(-c2nc(OC)cc(OC)n2)c1C	-12	-11	-13	5	-13
N#Cc1cc2cc3c(cc2nc1SCC(=O)N1CCOCC1)OCCO3	34	110*	-199	37	13
C[C@@H]1CCCCO[C@H](CN(C)S(=O)(=O)c2ccccc2)[C@H](C)CN([C@@H](C)CO)C(=O)c2cc(NS(=O)(=O)c3ccc(Cl)cc3)ccc2O1	·	·	81*	·	·
Cc1noc(C)c1NC(=O)N(C)C[C@@H]1OCCCC[C@@H](C)Oc2ccc(NC(=O)C3CCCCC3)cc2C(=O)N([C@H](C)CO)C[C@H]1C	·	·	13	·	·
O=[N+]([O-])c1ccc(Sc2cccc[n+]2[O-])c2nonc12	100*	85*	102*	4	98*
Oc1ccc(/C=N/Nc2nc(N3CCCC3)nc(N3CCCC3)n2)cc1O	21	-24	31	-1	93*
Cc1ccc(S(=O)(=O)NC(=O)NCCc2ccccc2)cc1	0	-8	18	4	15
C=C(C)COc1ccc(-c2[nH]ncc2-c2ccccc2OC)c(O)c1	13	-34	22	-7	36
O=C(Nc1ccc(F)cc1)N[C@H]1CC[C@H](CCNC(=O)c2cc(Cl)cc(Cl)c2)O[C@H]1CO	·	·	87*	·	·
COc1ccc(S(=O)(=O)N(C)C)cc1NC(=O)CSc1nnc(-c2cccnc2)o1	-1	9	4	8	-15
Cc1ccc2nc(-c3ccc(O)c(O)c3)cn2c1	46	22	13	3	90*
Cc1cc(NC(=O)CN2CCCCC2C)no1 (configuration not stated)	-12	15	-8	2	-21
CCNC(=S)Nc1sc2c(c1C#N)CCC(C)C2 (configuration not stated)	-10	11	-2	59*	-8
C[C@H](CO)N1C[C@H](C)[C@H](CN(C)Cc2ccccc2)OCCCC[C@H](C)Oc2ccc(NS(=O)(=O)c3ccc(Cl)cc3)cc2C1=O	·	·	66*	·	·
COc1cccc2c1-c1c(O)cccc1C2=O	8	4	-9	-1	8
C[C@@H]1CN([C@@H](C)CO)C(=O)CCCn2nncc2CO[C@H]1CN(C)S(=O)(=O)c1ccc(Cl)cc1	·	·	102*!	-2	-8
CCOC(=O)c1c(NC(=O)COc2ccccc2C#N)sc2c1CC(C)(C)NC2(C)C	53	13	·	-2	12
COc1ccc(-c2ccc3c(c2)S(=O)(=O)c2cccc(C(=O)NCc4cccc(OC(F)(F)F)c4)c2C3=O)cc1OC	35	·	·	-2	46
COc1ccc(CC(=O)NCc2ccc(-n3cccc3)cc2)cc1OC	28	64*	27	31	16
O=C(CCl)Nc1ccc(N=Nc2ccccc2)cc1	4	-63	-131	-23	-9
